{"source": "PubChem BioAssay (NCATS)", "note": "Several values for one entry are separate records, joined by “and”; a condition that tells them apart may be missing. Identical values can stand only once. Records with an inconclusive call do not appear. The source holds several records for some structures; these can differ, active in one and inactive in another. Activity calls are given as the source filed them.", "data": [{"assay": "qHTS assay for small molecule activators of the p53 signaling pathway (AID 651743; active = well fitted activation curve with a large enough effect in the signal ratio, not every such curve was filed as active; the % refers to the signal ratio; note: potency is the fitted concentration of half-maximal effect; for activation: series mostly up to about 92 µM; % of control where 0% means no effect)", "conditions": "HCT-116 p53RE-bla, beta-lactamase FRET ratio, 16 h; activation: hits give high values", "summary_of_the_method": "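Following 16 hours of compound exposure at 37 C, HCT-116 cells bearing the p53RE-bla reporter were loaded with LiveBLAzer B/G FRET substrate for 2 hours at room temperature and fluorescence intensity was recorded.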", "values": [{"smiles": "CCCCCCc1ccc(-c2ccc(C#N)cc2)cc1", "activation": "1.83% (inactive)"}, {"smiles": "Nc1cnn([C@@H]2O[C@H](CO)[C@@H](O)[C@H]2O)c(=O)n1", "Potency": "0.794 µM (active)"}, {"smiles": "CCCCCCCCOc1ccc(C(=O)O)cc1", "activation": "4.64% (inactive)"}, {"smiles": "Oc1c(Cl)cc(Cl)c(Cl)c1Cl", "Potency": "44.7 µM (active)", "activation": "2.74% (inactive)"}, {"smiles": "CC(C)OCC1CO1", "note": "(configuration not stated)", "activation": "0.641% (inactive)"}, {"smiles": "C/C(Cl)=C/CCl", "activation": "-4.9% (inactive)"}, {"smiles": "O=c1[nH]ncc2ccccc12", "activation": "-2.08% (inactive)"}, {"smiles": "c1ccc(COCc2ccccc2)cc1", "activation": "-1.51% (inactive)"}, {"smiles": "O=[N+]([O-])c1cccc(I)c1", "activation": "-3.48% (inactive)"}, {"smiles": "Nc1ccc2c(c1)C(=O)c1ccccc1C2=O", "activation": "2.17% (inactive) and 5.16% (inactive)"}, {"smiles": "c1ccc2c(c1)ccc1ccccc12", "activation": "-2.61% (inactive) and 2.1% (inactive)"}, {"smiles": "Nc1ccc(N=Nc2ccccc2)c(N)c1", "activation": "-4.52% (inactive)"}, {"smiles": "COc1ccc([N+](=O)[O-])cc1N", "activation": "-2.91% (inactive) and -2.52% (inactive)"}, {"smiles": "Nc1cc(C(=O)O)c(O)c(S(=O)(=O)O)c1", "activation": "-4.77% (inactive)"}, {"smiles": "Oc1ccc2c(c1)OCO2", "activation": "4.65% (inactive)"}, {"smiles": "c1ccncc1", "activation": "-0.205% (inactive)"}, {"smiles": "O=C(OCc1ccccc1)c1ccccc1O", "activation": "1.07% (inactive) and -2.52% (inactive)"}, {"smiles": "CCN(CC)c1ccc2c(C)cc(=O)oc2c1", "Potency": "39.8 µM (active)"}, {"smiles": "c1c[nH]cn1", "activation": "-1.43% (inactive)"}, {"smiles": "c1ccc(SCCSc2ccccc2)cc1", "activation": "-1.09% (inactive)"}, {"smiles": "O=C(O)/C=C/c1ccc(/C=C/C(=O)O)cc1", "activation": "1.28% (inactive)"}, {"smiles": "CCCCOC(=O)COc1ccc(Cl)cc1Cl", "activation": "-0.84% (inactive) and -2.7% (inactive)"}, {"smiles": "CC(=O)OC(C(=O)c1ccccc1)c1ccccc1", "note": "(configuration not stated)", "activation": "-2.72% (inactive)"}, {"smiles": "CCCCCCN", "activation": "-1.84% (inactive)"}, {"smiles": "CC(=O)Nc1cccc(C)c1", "activation": "0.223% (inactive)"}, {"smiles": "COc1ccc(C)cc1N", "activation": "-5.11% (inactive)"}, {"smiles": "CCc1ccc(C(c2ccc(CC)cc2)C(Cl)Cl)cc1", "activation": "-0.867% (inactive)"}, {"smiles": "C[C@@H]1CC2(OC(O)[C@]3(C)O[C@H]23)O[C@H]2C[C@@]3(C)[C@@H]4CC[C@H]5C(C)(C)C(O[C@@H]6OC[C@@H](O)[C@H](O)[C@H]6O)CC[C@@]56C[C@@]46CC[C@]3(C)[C@@H]12", "note": "(some centres not stated)", "activation": "-3.37% (inactive)"}, {"smiles": "O=[N+]([O-])c1ccccc1Nc1ccccc1", "activation": "-4.76% (inactive)"}, {"smiles": "C=CC1CO1", "note": "(configuration not stated)", "activation": "-3.74% (inactive)"}, {"smiles": "CCOC(=O)C1OC1c1ccccc1", "note": "(configuration not stated)", "activation": "6.05% (inactive)"}, {"smiles": "COc1ccc(C(=O)Nc2ccccc2)cc1[N+](=O)[O-]", "activation": "-6.78% (inactive)"}]}, {"assay": "qHTS assay for small molecule activators of the nuclear factor-kappa B (NF-kB) signaling pathway (AID 651749; active = well fitted activation curve with a large enough effect in the signal ratio; the % refers to the signal ratio; note: series mostly up to about 77 µM; % of control where 0% means no effect)", "conditions": "NF-kB-bla ME-180 cells, beta-lactamase FRET ratio, 16 h; hits give high values", "summary_of_the_method": "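In this qHTS format, compounds acting as activators increase NF-kB-driven beta-lactamase in ME-180 cells, measured as disrupted FRET after 16 hr exposure at 37C and 5% CO2.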", "values": [{"smiles": "CCCCCCCCOc1ccc(C(=O)O)cc1", "activation": "-0.0346% (inactive)"}, {"smiles": "Oc1c(Cl)cc(Cl)c(Cl)c1Cl", "activation": "-0.537% (inactive) and 2.41% (inactive)"}, {"smiles": "CC(C)OCC1CO1", "note": "(configuration not stated)", "activation": "0.599% (inactive)"}, {"smiles": "O=c1[nH]ncc2ccccc12", "activation": "0.114% (inactive)"}, {"smiles": "c1ccc(COCc2ccccc2)cc1", "activation": "0.253% (inactive)"}, {"smiles": "O=[N+]([O-])c1cccc(I)c1", "activation": "-0.0255% (inactive)"}, {"smiles": "Nc1ccc2c(c1)C(=O)c1ccccc1C2=O", "activation": "1.2% (inactive) and -1.21% (inactive)"}, {"smiles": "c1ccc2c(c1)ccc1ccccc12", "activation": "-1.69% (inactive) and -0.971% (inactive)"}, {"smiles": "Nc1ccc(N=Nc2ccccc2)c(N)c1", "activation": "-1.7% (inactive)"}, {"smiles": "Cc1ccc(C(=O)O)cc1[N+](=O)[O-]", "activation": "-1.02% (inactive)"}, {"smiles": "COc1ccc([N+](=O)[O-])cc1N", "activation": "2.19% (inactive) and -0.307% (inactive)"}, {"smiles": "OCC(CO)(CBr)CBr", "activation": "-1.02% (inactive) and -1.55% (inactive)"}, {"smiles": "c1ccncc1", "activation": "0.644% (inactive)"}, {"smiles": "CC(=O)OC1CC(C)OC(C)O1", "note": "(configuration not stated)", "activation": "-0.185% (inactive) and -2.01% (inactive)"}, {"smiles": "O=C(OCc1ccccc1)c1ccccc1O", "activation": "-0.301% (inactive) and -2.68% (inactive)"}, {"smiles": "C/C=C/C=C/C=O", "activation": "-1.3% (inactive)"}, {"smiles": "c1c[nH]cn1", "activation": "0.0227% (inactive)"}, {"smiles": "c1ccc(SCCSc2ccccc2)cc1", "activation": "-4.5% (inactive)"}, {"smiles": "O=C(O)/C=C/c1ccc(/C=C/C(=O)O)cc1", "activation": "-0.449% (inactive)"}, {"smiles": "CCCCOC(=O)COc1ccc(Cl)cc1Cl", "activation": "1.36% (inactive) and -1.12% (inactive)"}, {"smiles": "CC(=O)OC(C(=O)c1ccccc1)c1ccccc1", "note": "(configuration not stated)", "activation": "0.305% (inactive)"}, {"smiles": "CCCCCCN", "activation": "-0.245% (inactive)"}, {"smiles": "CC(=O)Nc1cccc(C)c1", "activation": "-1.12% (inactive)"}, {"smiles": "CCC(Cl)CC(Cl)C(Cl)C(Cl)C(Cl)C(C)Cl", "note": "(configuration not stated)", "activation": "0.226% (inactive)"}, {"smiles": "COc1ccc(C)cc1N", "activation": "-0.459% (inactive)"}, {"smiles": "C[C@@H]1CC2(OC(O)[C@]3(C)O[C@H]23)O[C@H]2C[C@@]3(C)[C@@H]4CC[C@H]5C(C)(C)C(O[C@@H]6OC[C@@H](O)[C@H](O)[C@H]6O)CC[C@@]56C[C@@]46CC[C@]3(C)[C@@H]12", "note": "(some centres not stated)", "activation": "-2.65% (inactive)"}, {"smiles": "C=CC1CO1", "note": "(configuration not stated)", "activation": "0.488% (inactive)"}, {"smiles": "CCOC(=O)C1OC1c1ccccc1", "note": "(configuration not stated)", "activation": "0.437% (inactive)"}, {"smiles": "COc1ccc(C(=O)Nc2ccccc2)cc1[N+](=O)[O-]", "activation": "1.42% (inactive)"}]}]}
